# Results from PubChem BioAssay AID652217 (Sanford-Burnham Center for Chemical Genomics, 2013).
# In all, about 1,800 compounds went through this assay and about 240 (13%) were called active. No stated cut-off is given here; in the data, active means inhibition above about 40%; inactive means the rest. These entries were drawn from the full list.
# Biological target: NEDD8-conjugating enzyme Ubc12 (Homo sapiens) + NEDD8-activating enzyme E1 regulatory subunit (Homo sapiens) (UniProt P61081+Q13564)
# Assay: blockade of NEDD8 conjugation to cullin – biochemical, TR-FRET, single concentration, confirmation (AID 652217);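 further: neddylation substrate is the cullin 1 ring ligase complex with SKP2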
# Conditions: TR-FRET cullin neddylation biochemical assay; at 25 µM; active compounds read high
# NEDD8-conjugating enzyme Ubc12 (Homo sapiens) + NEDD8-activating enzyme E1 regulatory subunit (Homo sapiens), sequence (P61081 whole entry, looked up): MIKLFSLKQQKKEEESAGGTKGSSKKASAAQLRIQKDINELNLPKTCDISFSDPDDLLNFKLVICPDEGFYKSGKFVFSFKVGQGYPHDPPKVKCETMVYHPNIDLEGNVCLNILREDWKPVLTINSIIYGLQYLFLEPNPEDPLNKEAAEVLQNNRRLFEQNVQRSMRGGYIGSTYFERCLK
# NEDD8-conjugating enzyme Ubc12 (Homo sapiens) + NEDD8-activating enzyme E1 regulatory subunit (Homo sapiens), sequence (Q13564 whole entry, looked up): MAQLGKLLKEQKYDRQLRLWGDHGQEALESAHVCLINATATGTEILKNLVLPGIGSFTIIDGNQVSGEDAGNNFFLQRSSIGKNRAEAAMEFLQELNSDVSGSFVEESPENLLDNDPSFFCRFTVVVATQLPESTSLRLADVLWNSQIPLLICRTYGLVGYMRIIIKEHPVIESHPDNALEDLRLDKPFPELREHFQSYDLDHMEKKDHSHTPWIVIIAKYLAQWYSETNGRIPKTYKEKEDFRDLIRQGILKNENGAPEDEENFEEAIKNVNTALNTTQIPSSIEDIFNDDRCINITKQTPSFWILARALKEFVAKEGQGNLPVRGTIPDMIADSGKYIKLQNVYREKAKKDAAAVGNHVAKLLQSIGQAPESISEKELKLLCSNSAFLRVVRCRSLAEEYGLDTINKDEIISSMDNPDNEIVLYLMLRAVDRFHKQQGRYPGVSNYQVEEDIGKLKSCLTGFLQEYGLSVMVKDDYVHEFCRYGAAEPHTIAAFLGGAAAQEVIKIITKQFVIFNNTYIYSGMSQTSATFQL
row,SMILES,inhibition
1,CC(=O)Oc1c(C(=O)c2nnc(C)o2)c(=O)n(Cc2ccccc2)c2ccccc12,38.8% (inactive)
2,O=C1c2cccc3cccc(c23)N1CN1CCN(c2ccccn2)CC1,28.8% (inactive)
3,C=CCn1c(COc2cccc3cccnc23)nnc1SCC(=O)OC,36.7% (inactive)
4,CCOc1cc(/C=N/Nc2cc(C)nc3ccc(C)cc23)ccc1O,40.1% (active)
5,CCOc1ccc2nc(NCCNC(=O)C(C)(C)C)c(C)cc2c1,34.1% (inactive)
6,CCOC(=O)c1cnc2nc(SCc3ccccc3Cl)[nH]n2c1=O,20% (inactive)
7,Cc1ccc2cc(C#N)c(NCCNC(=S)NCCCN3CCOCC3)nc2c1,33.7% (inactive)
8,C[C@H](O)[C@@H]1C(=O)N2CCc3c([nH]c4ccccc34)[C@@H]2C[C@@H]1N(C)C(=O)Nc1ccc(F)cc1,14.4% (inactive)
9,N#Cc1ccc(/C=C2\CCn3c2nc2cc(C(=O)O)ccc2c3=O)cc1,54.8% (active)
10,COc1ccc2[nH]c(C(=O)N/N=C/c3cc(OC)c(OC)c(OC)c3)cc2c1,49.6% (active)
11,O=C(/C=C/c1cn(-c2ccccc2)nc1-c1ccc2c(c1)OCCO2)NCCCN1CCOCC1,33.2% (inactive)
12,CC(=O)Nc1cc(-c2ccc(N3CCN(C)CC3)cc2)cn2c(-c3ccc(F)cc3)cnc12,45.5% (active)
13,CCOc1ccc2[nH]c(C(=O)N/N=C/c3cccc(OC)c3OC)cc2c1,44.6% (active)
14,Nc1nnnn1CC(=O)N/N=C/c1ccc(-c2cccc(Cl)c2)o1,22.7% (inactive)
15,C=CCNC(=O)c1ccc2c3n(nc2c1)-c1ccc(C)cc1CO3,47.4% (active)
16,COc1cc2cc(C(=O)N/N=C/c3cccc(OC)c3OC)[nH]c2cc1OC,41.9% (active)
17,CC(C(=O)NC1CCCCC1)N1C(=O)c2cccc3cccc1c23 (stereo not given),39.8% (inactive)
18,O=C(N/N=C/c1ccccc1O)C1CCCC1,38.7% (inactive)
19,CC(=O)Nc1nc(C)c(-c2csc(Nc3ccc(S(N)(=O)=O)cc3)n2)s1,79.2% (active)
20,COc1ccc(Br)cc1/C=N/Nc1ccc(Cl)c(C(=O)O)c1,37.5% (inactive)

row,SMILES,inhibition
1,CC(=O)c1ccc(Nc2nc(C(N)c3ccccc3)cs2)cc1 (stereo not given),32.9% (inactive)
2,CN(C)c1ccnc2sc(C(=O)c3ccccc3)c(N)c12,33.9% (inactive)
3,CCN1CCCC1CNc1ncnc2c1[nH]c1ccc(F)cc12 (stereo not given),31% (inactive)
4,CCN(CC)c1ccc(/C=N/Nc2nc(C)cc(=O)[nH]2)cc1,28.2% (inactive)
5,COc1cccc(Cn2cc(/C=N/NC(=O)c3cc(O)cc(O)c3)c3ccccc32)c1,41.7% (active)
6,CS(=O)(=O)c1ccc2nc(NC(=O)c3ccc(Cl)nc3)sc2c1,66% (active)
7,CC(=O)NNC(=O)c1csc(Cc2c(Cl)sc3ccc(Cl)cc23)n1,-2.26% (inactive)
8,CCN(CC)c1ccc(/C=N/NC(=O)CNC(=O)c2cccs2)cc1,54.1% (active)
9,CN(C)c1ccc(/C=N/Nc2cc(N3CCOCC3)nc(N3CCOCC3)n2)cc1,14.8% (inactive)
10,COc1cccc(C2CC(c3cccs3)=NN2C(=O)CSC2=NCCS2)c1OC (stereo not given),-80.4% (inactive)
11,CCOc1cc(C(=O)Nc2c(C)ccc3nsnc23)cc(OCC)c1OCC,27.9% (inactive)
12,CCOc1ccc2[nH]c(=O)c(CN(Cc3nnnn3CCc3ccccc3)CC3CCCO3)cc2c1 (stereo not given),12.7% (inactive)
13,COc1ccc(N(CC(=O)N/N=C/c2cccc3c2OCCO3)S(=O)(=O)c2ccc(NC(C)=O)cc2)cc1,42.7% (active)
14,COC(=O)C1=CN(Cc2ccc(OC)cc2)C=C(C(=O)OC)C1c1ccc(O)c(OC)c1,33% (inactive)
15,Cc1ccc(C)c(NC(=O)NNC(=O)c2ccc3ccccc3c2O)c1,30.6% (inactive)
16,NNC(=O)c1oc2nc(-c3ccccc3)cc(-c3ccco3)c2c1N,14.3% (inactive)
17,COc1cc2ccccc2cc1C(=O)Nc1ccncc1,39.2% (inactive)
18,O=C(c1ccc(Cl)cc1)N1N=C(c2ccccn2)CC1(O)C(F)(F)F (stereo not given),1.98% (inactive)
19,O=C(COc1ccccc1Cl)N1N=C(c2cccs2)CC1c1ccco1 (stereo not given),37.1% (inactive)
20,CCN(/N=C/c1ccc(N(C)C)cc1)c1nc2ccccc2[nH]1,42.9% (active)

row,SMILES,inhibition
1,Cc1ccc(-n2ncc3c(Nc4cccc(C(=O)O)c4)ncnc32)cc1,35.6% (inactive)
2,COc1cccc(C2c3[nH]c4ccccc4c3CCN2Cc2cccc(C)n2)c1 (stereo not given),26.3% (inactive)
3,O=C(NNC(=S)NC1CC2CCC1C2)c1ccc(Cl)cc1 (stereo not given),7.17% (inactive)
4,O=C1NC(c2ccncc2)Nc2sc3c(c21)CCCC3 (stereo not given),39.4% (inactive)
5,c1ccc(-c2[nH]ncc2-c2nc3ccccc3[nH]2)cc1,34.5% (inactive)
6,COc1ccc2oc(C(=O)NCC(Cc3ccccc3)N(C)C)c(C)c2c1 (stereo not given),39.6% (inactive)
7,COC(=O)C1=CN(C)C=C(C(=O)OC)C1c1ccc(Cl)cc1Cl,20% (inactive)
8,CCOCCCNC(=O)C(NC(=O)c1ccccc1O)c1ccccc1 (stereo not given),39.4% (inactive)
9,O=C(Cn1cc(/C=N/NC(=O)c2cccc(C(F)(F)F)c2)c2ccccc21)Nc1ccc(F)cc1,20.1% (inactive)
10,O=c1cc(CN2CCCCCCC2)c2c(ccc3ccccc32)o1,14.7% (inactive)
11,O=C(O)c1ccc2c(=O)n3c(nc2c1)/C(=C/c1ccc(OC(F)F)cc1OC(F)F)CC3,43.2% (active)
12,COCCCNc1nc2ccccc2nc1NS(=O)(=O)c1ccc(F)cc1,29% (inactive)
13,Cc1ccc2occ(/C=N/NC(=O)c3ccccc3C)c(=O)c2c1,24% (inactive)
14,O=c1c2c(nc3cc(-c4cccc(Cl)c4)[nH]n13)CCCC2,-10.4% (inactive)
15,COc1cccc(/C=C/C(=O)OCC(=O)N2CCCc3ccccc32)c1,38.8% (inactive)
16,Cc1nc2sc(C(=O)c3ccccc3)c(N)c2c2c1CCCC2,30.6% (inactive)
17,COc1ccc(C2c3[nH]c4ccccc4c3CCN2CCCn2cccn2)cc1C (stereo not given),29.8% (inactive)
18,CCOc1ccc2[nH]c(=O)c(CN(Cc3nnnn3Cc3ccccc3)CC3CCCO3)cc2c1 (stereo not given),15.2% (inactive)
19,Cc1noc(C)c1C(=O)OCC(=O)/C=C1\N(C)c2ccccc2C1(C)C,22.3% (inactive)
20,Cc1noc(C)c1COc1ccc2ccc(=O)oc2c1,33.5% (inactive)
